Measurements: the OligoGym collection

target: FH; test: pooled miR-30 sensor sort-seq; sequence = guide strand; conditions: shRNA
Note: reference of the scale not given here.

Sequence	sensor-assay potency score (higher = more potent)
TTCATCAGCTTGTTGATCCTTT	0.529
TTTACATTCATATTTGTCTGAG	-0.0374
TGGATCAAGACCATAATCCTGG	0.098

target: FIGF; test: as above; conditions: shRNA

Sequence	sensor-assay potency score (higher = more potent)
AAACTTTTGAGCCTCAGCCTGC	-0.913
TTTGTTGCTATCCCATAGCATG	-1.38
TGATCTGCTGTTCAGATCGTTC	-1.69
TAGCATGTCAATAGGACAGAGT	-0.483
ATCTTCGTCAAACATCATGTGT	-0.944
TAATTGAGTATGGATGGCGGGG	-0.582
TTTTTTTTTAACACCTGGGAAA	-1.2
TTACAGACACACTCGCAACGAT	-0.443
TCATCTATAACTTTTAGTGTTT	-1.04
TTCTTCATCTATAACTTTTAGT	-0.323
TACAGACACACTCGCAACGATC	-1.17
TTGCACTCAAAGCAACTGCAGT	-1.07
TGTTTTACAGACACACTCGCAA	0.505
TAATCAGTCATATGACACCTGC	-0.697
TGCAACAGCCACCACATCGGAA	-0.975
TTGGTCTGGATTCACTGTGGTG	-0.724
TTACATTTGTTGCTATCCCATA	-0.837
TTCTGCATAAAAAAGAATCAGA	-0.887
TTGGCAAGCACTTACAACCTGT	-0.889
TTCTTTGCCATTCTTCATCTAT	-0.386
TAGTGTTTCAATGTCATAGAAA	-1.28
TTCATCTATAACTTTTAGTGTT	-0.356
TAGAAAGTTGCCGCAAACCTAG	-0.566
TAGAAGACATCCATCAATGAAC	-1.15

target: FILIP1L; test: as above; conditions: shRNA

Sequence	sensor-assay potency score (higher = more potent)
TTAGAGAACCACAAGACTCTGG	0.224
TTGTCTACTGCTTCTGTCTGAA	0.143
TTTTTCCACAACTTTGTCCAAC	-1.3
TAATTTGTGATTGTCGAGGAAG	-0.722
TTCTTGATCAATTAGCTTCTTT	0.000192
TATAGTTCATGCACAAACCTTC	-0.0966
TTGAGTTCGGTTATCCTGCAGT	-0.337
TTTTTCAACATATTAACTCTTG	-0.558
TTACTCTGTAACGTCTCCCTTT	-0.579
TTTTCTGCTAACTTGTACTTAG	-0.314
TTTTTCTTTTATATCTTGCAGC	-0.415
TTGCTGTTCATCCACCACCATC	-1.76
